SIRT5 block – SIRT5 desuccinylase inhibitors, primary screen, biochemical, fluorescence imaging, single point, set 5; NAD-dependent protein deacylase sirtuin-5, mitochondrial (Homo sapiens), Q9NXA8; actives 1.1% (n = 330,000); Purified SirT5, succinyl-peptide AMC, trypsin-coupled fluorescence; inhibition, % at 15 µM; in the data active = inhibition above about 15%
Target sequence (Q9NXA8 whole entry, looked up): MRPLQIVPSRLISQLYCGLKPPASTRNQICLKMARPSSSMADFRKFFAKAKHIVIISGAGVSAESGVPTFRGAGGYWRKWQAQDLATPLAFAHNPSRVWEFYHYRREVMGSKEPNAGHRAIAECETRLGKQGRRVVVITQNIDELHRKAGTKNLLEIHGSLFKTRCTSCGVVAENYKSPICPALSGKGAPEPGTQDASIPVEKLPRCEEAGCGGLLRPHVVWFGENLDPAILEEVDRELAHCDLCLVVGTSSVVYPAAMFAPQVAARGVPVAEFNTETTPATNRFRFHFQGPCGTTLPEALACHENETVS
CASP6 VEID inh – human caspase-6 inhibitors, primary screen, biochemical, VEID-R110 fluorescence, single point, set 2 | actives 0.53% (n = 350,000) | purified caspase-6, Z-VEID-R110 cleavage fluorescence | inhibition, % at 12.5 µM;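 active = mean inhibition across replicates at least about 35%, with every replicate also reaching that limit, limit read from the data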;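 also: 0% = median of neutral control wells and 100% = no fluorescence left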
Target sequence (P55212 24-179 limits assumed): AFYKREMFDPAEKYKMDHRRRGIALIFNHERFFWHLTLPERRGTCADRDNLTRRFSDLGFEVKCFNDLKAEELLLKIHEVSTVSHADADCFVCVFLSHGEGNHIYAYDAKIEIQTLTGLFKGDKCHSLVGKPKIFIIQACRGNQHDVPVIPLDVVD
Target sequence (P55212 194-293 limits assumed): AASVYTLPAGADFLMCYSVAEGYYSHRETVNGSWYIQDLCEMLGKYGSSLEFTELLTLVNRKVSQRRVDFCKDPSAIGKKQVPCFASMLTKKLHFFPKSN
NSD2 inh – NSD2 histone methyltransferase inhibitors, primary screen, biochemical, AlphaScreen, single concentration, set 2 | inhibition, % at 12.5 µM | actives 0.54% (n = 310,000) | AID 743445, 2014 | NSD2 peptide methylation, 120 min; in the data active = inhibition above about 50%
PfHsp90 set2 – growth inhibition of PfHsp90-expressing yeast, primary screen, antimalarial PfHsp90 inhibitor project, S. cerevisiae, BacTiter-Glo luminescence, single point, set 2; BacTiter-Glo ATP, 48 h; yeast lacking PDR1 and PDR3 efflux regulators; inhibition, % at 9.4 µM; actives 0.32% (n = 310,000);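 active = every replicate shows inhibition above about 80%, whatever the replicate mean, limit read from the data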;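 also: 0% = DMSO neutral controls and 100% = 20 µM radicicol positive controls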
ARNT-TACC3 inh – disruptors of ARNT/TACC3 protein interaction, primary screen, biochemical, AlphaScreen, single concentration; Transforming acidic coiled-coil-containing protein 3 (Homo sapiens), Q9Y6A5; actives 0.66% (n = 390,000); AID 623870, 2012; AlphaScreen His-ARNT PAS-B/GST-TACC3 binding, luminescence; TACC3 fragment carries E629A point mutation; inhibition, % at 9.99 µM;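 active = mean inhibition of replicates at least 50% and at least half of replicates each reaching 50%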;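 also: 0% = complete ARNT plus TACC3 wells and 100% = ARNT alone without TACC3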
* marks the source's active call; other numbers are inactive results; ! = repeats disagree. Compounds with a hit are over-represented: about 2.1% of the library has one in this group of screens.

How did COC(=O)C[C@H]1CC[C@@H]2[C@@H](COc3ccc(NC(=O)c4cccc(OC)c4)cc3C(=O)N2C)O1 do in these assays?
SIRT5 block: -2.3; CASP6 VEID inh: 0.8; ARNT-TACC3 inh: -8.5

How did COc1ccc(S(=O)(=O)N(C)C[C@@H]2Oc3ccc(NC(=O)Nc4ccc(F)cc4)cc3C(=O)N([C@H](C)CO)C[C@@H]2C)cc1 do in these assays?
SIRT5 block: 18.2*; CASP6 VEID inh: 1.0; ARNT-TACC3 inh: -0.5

Results for CCCCCC(=O)N(O)C1CC(=O)N(c2ccccc2)C1=O (centres undefined) ?
NSD2 inh: 1.1; PfHsp90 set2: 105.3*; ARNT-TACC3 inh: -9.5

Results for COCC(=O)NC[C@H]1N[C@H](CO)[C@H]1c1ccc(C2=CCCCC2)cc1 ?
SIRT5 block: 36.8*; CASP6 VEID inh: -7.0; ARNT-TACC3 inh: -2.2

What do the screens show for `O=C(OCn1ncc(Cl)c(Cl)c1=O)c1cccc(C(F)(F)F)c1`?
PfHsp90 set2: 99.0*; ARNT-TACC3 inh: -2.4

How did O=C(Nc1ccc(F)cc1)C(c1ccccc1)N1CCN(CC(=O)N2CCOCC2)CC1 (centres undefined) do in these assays?
SIRT5 block: -1.1; CASP6 VEID inh: -0.6; NSD2 inh: -1.3; PfHsp90 set2: 7.5; ARNT-TACC3 inh: 10.1

Results for O=C(NCCCn1ccnc1)/C(=C/c1ccco1)NC(=O)c1ccccc1 ?
PfHsp90 set2: 65.4; ARNT-TACC3 inh: 7.0

How did Cc1nnc(SCC(=O)NC2CCCCCC2)n1C(C)C do in these assays?
SIRT5 block: -0.7; CASP6 VEID inh: 43.7*; PfHsp90 set2: 9.4

What do the screens show for `C[C@H]1CN([C@@H](C)CO)C(=O)Cc2cc(NC(=O)NC3CCCCC3)ccc2O[C@H]1CN(C)S(C)(=O)=O`?
SIRT5 block: 3.2; CASP6 VEID inh: 2.5; ARNT-TACC3 inh: -1.3

What do the screens show for `CC(C)NC(=O)N(C)C[C@H]1Oc2ncc(C#CC3(O)CCCC3)cc2C(=O)N([C@@H](C)CO)C[C@@H]1C`?
SIRT5 block: 12.4; CASP6 VEID inh: -2.5; ARNT-TACC3 inh: -0.1

How did O=C(CSc1ccccn1)N/N=C/c1cc([N+](=O)[O-])ccc1O do in these assays?
SIRT5 block: 2.3; CASP6 VEID inh: 0.8; NSD2 inh: -1.1; PfHsp90 set2: 3.6; ARNT-TACC3 inh: 75.8*

What do the screens show for `CCCCNc1ccc2c(c1)OC[C@@H](C)NS2(=O)=O`?
SIRT5 block: -2.4; CASP6 VEID inh: 3.3

Results for O=C(CN1C(=O)/C(=C\c2ccco2)SC1=S)Nc1ccc(O)cc1C(=O)O ?
SIRT5 block: 48.5*; CASP6 VEID inh: 73.1*; PfHsp90 set2: -7.0; ARNT-TACC3 inh: 10.9

Results for CCN1CCN(C(=O)/C=C/c2ccc(OC)cc2)CC1 ?
SIRT5 block: 0.0; CASP6 VEID inh: -4.1; NSD2 inh: 5.4; PfHsp90 set2: -2.6; ARNT-TACC3 inh: -4.0

Results for O=C(CSc1ccc(-c2ccccn2)nn1)N1CCCCC1 ?
SIRT5 block: 15.1*; CASP6 VEID inh: 0.0; NSD2 inh: 0.3; ARNT-TACC3 inh: 0.6

What do the screens show for `CC(C)NC(=O)N(C)C[C@H]1OCCCC[C@@H](C)Oc2ccc(NS(=O)(=O)c3cccs3)cc2C(=O)N([C@H](C)CO)C[C@H]1C`?
SIRT5 block: -3.4; CASP6 VEID inh: 0.1; ARNT-TACC3 inh: -10.1

What do the screens show for `Cc1cc(NC(=O)CSc2nnc(C)o2)no1`?
SIRT5 block: -2.0; CASP6 VEID inh: -2.7; NSD2 inh: -8.3; PfHsp90 set2: 11.0; ARNT-TACC3 inh: 46.8*

How did COc1cc(N)c2ncccc2c1OC do in these assays?
SIRT5 block: -1.3; CASP6 VEID inh: 8.7; NSD2 inh: 14.2; PfHsp90 set2: 1.5; ARNT-TACC3 inh: 23.0

What do the screens show for `COc1ccc(S(=O)(=O)N[C@H]2CC[C@@H](CCNC(=O)Cc3ccccn3)O[C@@H]2CO)cc1`?
SIRT5 block: -1.9; CASP6 VEID inh: 0.1; ARNT-TACC3 inh: 0.1

How did Cc1ccc(S(=O)(=O)Nc2ccc3c(c2)C(=O)N([C@@H](C)CO)C[C@H](C)[C@@H](CN(C)S(=O)(=O)c2ccc(Cl)cc2)OCCCC[C@@H](C)O3)cc1 do in these assays?
ARNT-TACC3 inh: -7.9

How did C[C@H]1CN([C@@H](C)CO)S(=O)(=O)c2ccc(-c3cccc(F)c3)cc2O[C@H]1CN(C)S(=O)(=O)c1ccc(F)cc1 do in these assays?
SIRT5 block: 19.7*; CASP6 VEID inh: 1.1; ARNT-TACC3 inh: -3.2

Results for COc1ccc(S(=O)(=O)N(C)C[C@@H]2OCCCC[C@H](C)Oc3ccc(NS(=O)(=O)c4ccc(C)cc4)cc3C(=O)N([C@H](C)CO)C[C@@H]2C)cc1 ?
SIRT5 block: 23.9*; CASP6 VEID inh: 1.0; ARNT-TACC3 inh: 2.1

How did Cc1c(CC(=O)N[C@@H](C)C(=O)O)c(=O)oc2c(C)c3occ(-c4ccccc4)c3cc12 do in these assays?
SIRT5 block: 4.2; NSD2 inh: 14.1; PfHsp90 set2: 1.5; ARNT-TACC3 inh: 75.7*

How did CCOC(=O)C1=CCN(S(=O)(=O)c2ccc(C)cc2)C1c1cccc(Br)c1 (centres undefined) do in these assays?
SIRT5 block: 28.8*; CASP6 VEID inh: -0.6

What do the screens show for `COc1ccc(NC(=O)N(C)C[C@@H]2Oc3cc(C#CCC(C)C)ccc3S(=O)(=O)N([C@H](C)CO)C[C@@H]2C)cc1`?
SIRT5 block: 30.8*; CASP6 VEID inh: -1.0; ARNT-TACC3 inh: 2.7

Results for Cc1ccc(-c2nnn(CC(=O)N(Cc3ccccc3)C(C(=O)NC(C)(C)C)c3ccncc3)n2)o1 (centres undefined) ?
SIRT5 block: -0.4; CASP6 VEID inh: 3.7; NSD2 inh: 2.3; ARNT-TACC3 inh: -1.0

Results for CNC(=O)C[C@@H]1CC[C@H]2[C@H](COc3ccc(NC(=O)c4ccc(F)cc4)cc3C(=O)N2C)O1 ?
SIRT5 block: -0.2; CASP6 VEID inh: -0.1; ARNT-TACC3 inh: -3.5

What do the screens show for `CCOC(=O)CSc1nc2c(sc(=S)n2-c2ccc(OCC)cc2)c(=O)[nH]1`?
SIRT5 block: -0.8; CASP6 VEID inh: -0.7; NSD2 inh: -3.6; PfHsp90 set2: 9.6; ARNT-TACC3 inh: -2.5

How did CCOc1c(Br)cc(Br)cc1/C=C1\SC(N)=NC1=O do in these assays?
SIRT5 block: 15.3*; CASP6 VEID inh: 2.2; NSD2 inh: 1.3; PfHsp90 set2: 12.5; ARNT-TACC3 inh: -8.1

Results for CCc1cccc2c(C(=O)COC(=O)c3ccc([N+](=O)[O-])s3)c[nH]c12 ?
SIRT5 block: -2.2; CASP6 VEID inh: 3.9; NSD2 inh: 1.3; PfHsp90 set2: inconclusive

Results for O=C(CCN1CCCCC1)N[C@H]1CC[C@H](CC(=O)N2CCC(Cc3ccccc3)CC2)O[C@@H]1CO ?
SIRT5 block: 38.5*; CASP6 VEID inh: 1.7; ARNT-TACC3 inh: -6.0

What do the screens show for `COc1ccc([Si](C)(C)[C@H]2[C@H](CCO)O[C@@]3(C(=O)N(Cc4ccccc4)c4ccc(N5CCCCC5=O)cc43)[C@@H]2C)cc1`?
SIRT5 block: 3.8; CASP6 VEID inh: -1.2; ARNT-TACC3 inh: 7.4

High-throughput results deposited in PubChem by Broad Institute.
